# KB-V1 MDR tox – KB-V1 MDR subline cytotoxicity | KB-V1 MDR cells viability, CellTiter-Glo, 72 h | Potency, µM (doses to about 46.1 µM), hits mostly cytotoxic | 400,000 compounds, 3.4% hits | AID 1347076; further: nearly all actives have a fitted effect of over 60% in size
#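 Following 72 h at 37 degrees C with compound, KB-V1 cell viability was read by CellTiter-Glo luminescence, medium being phenol-red-free DMEM plus 10% FBS; concentration-response parameters came from normalized, curve-fitted qHTS data.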
# DT40 TDP1 no CPT – qHTS for Inhibitors of human tyrosyl-DNA phosphodiesterase 1 (TDP1): qHTS in cells in absence of CPT | 420,000 compounds, 15% hits | Potency, µM (titrated, usually from 46.2 µM), usual class: inhibitors | AID 686978, 2013 | DT40 Tdp1-/- hTDP1 cells, no CPT, ATP luminescence, 48 h; further: nearly all actives have a fitted effect of over 55% in size
#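 Cells were dispensed at 400 per well, compounds added by pin tool, plates incubated ≥48 hr at 37 °C, then CellTiter-Glo added for 30 min at room temperature before luminescence reading. Line: DT40 Tdp1-/- complemented with hTDP1; camptothecin omitted.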
# TDP1 cell CPT – growth inhibition of DT40 Tdp1-/-;hTDP1 cells with camptothecin (screen for TDP1 inhibitors). Potency, µM (doses to about 46.2 µM), actives largely listed as inhibitors. 420,000 compounds, 12% hits. chicken DT40 Tdp1-/-;hTDP1 cells + 20 nM CPT, ATP luminescence, 48 h; further: nearly all actives have a fitted effect of over 55% in size
#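 Cell growth measured by CellTiter-Glo luminescence after a minimum 48 h, 37 C compound exposure with 20 nM CPT in Tdp1-knockout DT40 cells stably expressing hTDP1, seeded 400/well; qHTS titration format.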
# HT1080NT lethal – kills 2HG-producing HT-1080-NT fibrosarcoma cells. HT-1080-NT fibrosarcoma viability, CellTiter-Glo ATP luminescence, 48 h. Potency, µM (highest dose often 46.1 µM), most hits filed as cytotoxic. 360,000 compounds, 1.6% hits;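 further: NT is the 2HG producing partner of a matched IDH1 knockdown line; nearly all actives have a fitted effect of over 55% in size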
#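 Compounds were tested in concentration-response format on HT-1080-NT cells for 48 hours at 37 degrees C. Cell viability came from CellTiter-Glo luminescence; curves were classified by r2, response magnitude and activity.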
# KB-3-1 cytotox – KB-3-1 parental cell cytotoxicity. KB-3-1 viability, CellTiter-Glo ATP luminescence, 72 h. Potency, µM (titrated, usually from 46.1 µM), actives largely listed as cytotoxic. 400,000 compounds, 1.4% hits; further: nearly all actives have a fitted effect of over 60% in size
#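 Using CellTiter-Glo luminescence, growth of non-resistant KB-3-1 adenocarcinoma cells is assessed 72 h after pin-tool compound addition at 37 °C. Normalized responses across the concentration series yield fitted curves.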
# HT1080 IDH1KD tx – HT-1080 IDH1 knockdown cell toxicity (counter line); AID 686971; Potency, µM (highest dose often 46.1 µM), hits mostly cytotoxic; 360,000 compounds, 2% hits; HT-1080 IDH1 knockdown viability, ATP luminescence, 48 h
#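 Luminescent ATP read-out (CellTiter-Glo, 10 min at room temperature) after 48 h compound exposure at 37 °C gave viability of IDH1-knockdown HT-1080 cells. Activity was normalised to DMSO and cell-free wells, then fitted as concentration-response curves.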
# A number is an active result; i = inactive; ? = inconclusive; nt = no result shown; [ ] = dose if it differs, or a comment. The list is not random: actives were taken first. Their share in the collection is about 19%. The call rests on the fitted dose curve; in most records, active means well fitted curve in the direction sought with a large enough effect; inconclusive means small, poorly fitted or top-dose-only effect, or another doubt; inactive means no such curve, though single readings can be large; an effect the other way counts as inactive or inconclusive.
SMILES,KB-V1 MDR tox,DT40 TDP1 no CPT,TDP1 cell CPT,HT1080NT lethal,KB-3-1 cytotox,HT1080 IDH1KD tx
Cc1nn2c(=O)cc(COC(=O)c3ccc(NC(=O)c4cccs4)cc3)nc2s1,nt,15µM,16µM,nt,nt,nt
CC(C)(C)OC(=O)N1CCC(c2c(C(=O)N3CCCCC3)cnn2-c2ccccc2Cl)CC1,i,?,18.4µM,nt,i,nt
O=C(c1ccc2c(c1)N(Cc1ccc(Cl)cc1)C(=O)c1ccccc1S2=O)N1CCN(c2ccccc2F)CC1 (configuration not stated),i,21µM,23µM,nt,i,nt
Cc1cccc2c(N3CCCC3)nc(CNS(=O)(=O)c3ccccc3Cl)nc12,nt,i,i[9.04 µM],nt,nt,nt
Cc1sc2ncnc(Sc3ccccc3C(=O)Nc3ccc(Br)cc3)c2c1C,?,16µM,23µM,i,i,i
Cc1ccc2ccccc2c1C(O)c1ncc(-c2ccccc2)[nH]1 (configuration not stated),i,?,?,i,i,i
Cn1ccnc1C1CCCCN1C(=O)CN1Cc2ccccc2OC(c2ccccc2F)C1 (configuration not stated),nt,?,i[9.04 µM],nt,nt,nt
CCN(CC(=O)Nc1ccc(NC(C)=O)cc1)C(=O)/C=C/c1c(C)nn(-c2ccc(F)cc2)c1C,i,i,i,i,i,i
CC(=O)NCCCc1c[nH]c2ccc(Cl)cc12,i,i,i,i,i,i
CCOc1cc(NC(=O)c2ccccn2)c(OCC)cc1NC(=O)c1cccc(C)c1,i,1.84µM,4.11µM,i,i,i
COc1cncc(C#Cc2ccccn2)c1,i,i,i,i,i,i
CCOCCCNC(=S)N1CCN(c2nc(-c3ccc(F)cc3)cs2)CC1,?,?,?,20.6µM,?,?
C[C@@]12C(=O)Nc3cc(F)ccc3C(=O)N1[C@H]1c3ccccc3OC[C@@H]1[C@@H]2c1ccccc1,i,?,?,i,i,?
Cn1ccnc1C1CCCCN1C(=O)c1cc(COc2ccc(F)cc2F)on1 (configuration not stated),?,13µM,?,i,i,i
CCc1nc2ccc(C(=O)NCCCN3CCCC3=O)cn2c1N(C)CCC(C)C,i,?,?,i,i,i
CC(=O)n1cc(C2CC(=O)OC3=C2CC(=O)C(C)(C)C3)c2ccccc21 (configuration not stated),i,?,?,i,i,i
CCCS(=O)(=O)c1c(S(=O)(=O)CCC)c2c(C)cccn2c1C(=O)OC,?,13µM,13µM,i,i,i
O=C(CSc1ccccc1)NCc1ccc(F)cc1,i,i,i,i,i,i
Cc1cccc(-n2ncc3c(N4CCCC4)ncnc32)c1,i,i,i,i,i,i
NS(=O)(=O)c1ccc(CNC(=O)c2ccccc2SCC(=O)N2CCCC2)cc1,i,?,i,i,i,i
Cc1ccc(S(=O)(=O)c2cn(C)c3cc(N4CCCC4)c(F)cc3c2=O)c(C)c1,i,23.1µM,?,nt,i,nt
COc1ccc(-c2ccc3ncnc(N(C)Cc4csc(C)n4)c3c2)cc1OC,i,nt,nt,nt,?,nt
O=C(NC(=S)N1CCc2ccccc21)c1ccc(Br)o1,?,5.2µM,2.9µM,i,?,i
CCOCC(=O)Nc1nnc(C2CCCCC2)s1,i,i,i,i,i,i
CC1CCC(C(=O)NC(C(=O)OCC(=O)c2ccccc2)C(C)C)CC1 (configuration not stated),i,18.4µM,18.4µM,nt,i,nt
SMILES,KB-V1 MDR tox,DT40 TDP1 no CPT,TDP1 cell CPT,HT1080NT lethal,KB-3-1 cytotox,HT1080 IDH1KD tx
C=CCSc1nnc(NC(=O)CSc2nc3ccccc3[nH]2)s1,i,i,i,i,i,i
COc1ccc(Cl)cc1NC(=O)C1CCCN(c2ncnc3c2nc2n3CCCCC2)C1 (configuration not stated),i,8.2µM,8.2µM,i,i,i
C[C@@H](CN=[N+]=[N-])CN1CC[C@H](NC(=O)OCc2ccccc2)CCC1=O,i,?,?,i,i,i
O=C(/C=C/NNC(=O)c1ccc(Br)cc1)c1ccccc1,i,4.1µM,2.9µM,i,i,?
Nc1ccc(N(c2ccccc2)c2ccc(N)cc2)cc1,?,13µM,16µM,16µM,?,21µM
O=C(CSc1nc(=O)n(Cc2ccncc2)c2c1CCC2)Nc1ccccc1,i,i,i,nt,i,nt
Cc1noc(C)c1NC(=O)Nc1ccc2c(c1)C(=O)N([C@@H](C)CO)C[C@@H](C)[C@H](CN(C)C(=O)Nc1cccc3ccccc13)OCCCC[C@H](C)O2,i,?,?,i,i,i
COc1ccc(OC)c(NC(=O)C2(C)CCN2C(=O)CCC2CCCC2)c1 (configuration not stated),i,?,16µM,i,i,i
CC(=O)c1c(C)[nH]c(C2=NNC(=NC(C)(C)C)SC2)c1C,i,i,i,i,i,i
CCOC(=O)/C(C#N)=C\C1=C(N2CCOCC2)CC(C)(C)OC1,?,i,i,i,i,i
COc1ccc(COc2ccccc2C(=O)NCc2ccccc2)cc1F,14.6µM,?,?,i,i,i
C=CCn1c(-c2ccc(Cl)cc2)c[nH]c1=S,23.1µM,?,i,i,20.6µM,i
COc1cc(OC)c(C=Cc2ccncn2)c(OC)c1,i,?,i,i,i,i
Cc1c(C(=O)N(Cc2ccc(N(C)C)cc2)CC2CCCO2)oc2ccc(Cl)cc12 (configuration not stated),nt,21µM,16µM,nt,nt,nt
COc1ccc(Nc2nc3cc(-c4sccc4C)sc3c(=O)n2C)cc1OC,6.5µM,1µM,1.3µM,?,5.8µM,1.3µM
COc1ccc(N2CCN(c3ncnc4c3cnn4-c3ccc(C)cc3C)CC2)cc1,4.61µM,11.6µM,?,i,i,i
O=C(c1ccccc1)C1CCN(C(=O)c2c(F)cccc2F)CC1,i,i,i,i,i,i
CCOC(=O)C1=C[C@@H](CC)N(S(=O)(=O)c2ccc(C)cc2)[C@H]1c1ccccc1,i,14.6µM,23.1µM,i,?,i
CC1CCC(C(C)C)C(OCC(O)CN2CCCC(C)C2)C1 (configuration not stated),?,?,?,?,i,?
COc1ccc(C2CC(c3ccccc3)=NN2c2ccc(N)cc2)cc1 (configuration not stated),21µM,21µM,?,?,?,?
Cc1ccc(C2Nc3ccc4ccccc4c3C3=C2C(=O)CC(C)(C)C3)o1 (configuration not stated),10.3µM,?,?,i,i,?
CCSc1ccccc1C(=O)Nc1cc(OC)c(OC)c(OC)c1,?,?,i,i,i,i
O=C(C[N+]1(CC#Cc2ccccc2)CCOCC1)c1ccc(Cl)cc1,i,?,?,?,i,?

# From PubChem BioAssay
